Screens deposited in PubChem by National Center for Advancing Translational Sciences (NCATS).
LDHA inh: LDHA (human) enzyme inhibition; actives 0.15% (n = 480,000); purified LDHA, NADH/diaphorase-resazurin fluorescence; hits give low values; P00338; activity change, % (values are at about 110 or 230 µM); AID 1347041; in the data active = activity change below about -30%; inconclusive = mostly about -25% to -30%;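 also: plate controls were DMSO wells for no effect and wells without enzyme for full effect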
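Human LDH5 at 2 nM final in Tris HCl pH 7.4 with 0.06 mM NADH and 0.2 mM pyruvate, reacted 5 minutes at room temperature. Remaining NADH coupled via diaphorase/resazurin; resorufin fluorescence read at 0 and 20 minutes, normalized to enzyme-free and DMSO wells.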
DT40 TDP1 no CPT: qHTS for Inhibitors of human tyrosyl-DNA phosphodiesterase 1 (TDP1): qHTS in cells in absence of CPT; Potency, µM (top dose mostly 46.2 µM), without a hit: top-dose activity change, negative = growth inhibition, hits mostly inhibitors; actives 15% (n = 420,000); DT40 Tdp1-/- hTDP1 cells, no CPT, ATP luminescence, 48 h; also: potency is read from the fitted curve at half-maximal effect; nearly all actives have a fitted effect of over 55% in size
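Luminescent ATP content (CellTiter-Glo) served as the growth readout. Knockout chicken DT40 cells expressing human TDP1 were exposed to compounds without camptothecin for a minimum 48 hr at 37 °C.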
Gal4-VP16 FLuc: counter-screen for ROR gamma inhibitors: Gal4-VP16 reporter. actives 3.5% (n = 310,000). Drosophila S2 Gal4-VP16 UAS-luciferase, luminescence, 20 h. AID 2546. Potency, µM (highest dose often 53.6 µM), without a hit: at the top dose activity, negative = inhibition, usual class: inhibitors;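 also: Gal4-VP16 expression switched on by copper sulfate through the metallothionein promoter; potency is read from the fitted curve at half-maximal effect; nearly all actives have a fitted effect of over 50% in size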
IL1B secr inh: inhibitors of inflammasome signaling (IL-1 beta secretion) | AID 743279 | THP-1 LPS/ATP IL-1B secretion, AlphaLISA, 16 h; hits give low values | activity change, % at 57.5 µM | actives 4.7% (n = 360,000); in the data active = activity change below about -50%; inconclusive = mostly about -30% to -49%
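THP-1 cells pretreated 1 hr with compounds (up to 57.5 uM final), then stimulated with LPS (250 ng/mL final) plus ATP (1.25 mM final); secreted IL-1B measured by AlphaLISA after 16 hr, decreased signal indicating inhibition.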
TDP1 cell CPT: growth inhibition of DT40 Tdp1-/-;hTDP1 cells with camptothecin (screen for TDP1 inhibitors); chicken DT40 Tdp1-/-;hTDP1 cells + 20 nM CPT, ATP luminescence, 48 h; Potency, µM (series often up to 46.2 µM), for the others: top-dose activity change, negative = growth inhibition, most hits filed as inhibitors; actives 12% (n = 420,000); AID 686979; also: potency is read from the fitted curve at half-maximal effect; nearly all actives have a fitted effect of over 55% in size
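Chicken DT40 Tdp1-/- cells stably complemented with human TDP1 were seeded at 400 cells/well in medium containing 20 nM camptothecin, exposed to pin-transferred compounds, and grown at 37 °C for at least 48 hr. Viability was read as ATP luminescence.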
RORgamma inh: blocks mouse ROR gamma transcriptional activity; Drosophila S2 Gal4-RORgamma UAS-luciferase reporter, 20 h; Potency, µM (titrated, usually from 53.6 µM), for the others: at the top dose activity change, negative = inhibition, hits mostly inhibitors; actives 5.4% (n = 310,000); also: potency is read from the fitted curve at half-maximal effect; nearly all actives have a fitted effect of over 60% in size
Target sequence (P51450 whole entry, looked up, the tested form may be a part): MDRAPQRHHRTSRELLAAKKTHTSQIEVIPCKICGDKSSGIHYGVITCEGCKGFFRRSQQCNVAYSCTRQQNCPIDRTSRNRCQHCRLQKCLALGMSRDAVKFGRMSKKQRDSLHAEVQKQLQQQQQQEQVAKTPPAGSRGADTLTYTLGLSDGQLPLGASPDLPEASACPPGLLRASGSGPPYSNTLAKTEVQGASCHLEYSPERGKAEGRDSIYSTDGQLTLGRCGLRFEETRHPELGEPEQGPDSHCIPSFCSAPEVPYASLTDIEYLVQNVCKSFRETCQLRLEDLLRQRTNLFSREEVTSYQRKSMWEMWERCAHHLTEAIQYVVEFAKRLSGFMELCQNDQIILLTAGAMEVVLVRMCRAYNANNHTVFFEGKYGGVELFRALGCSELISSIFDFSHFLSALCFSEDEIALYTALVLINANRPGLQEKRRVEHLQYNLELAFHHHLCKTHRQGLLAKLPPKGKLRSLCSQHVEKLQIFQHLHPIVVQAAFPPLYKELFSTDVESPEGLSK
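ROR gamma transcriptional activity was tracked as Gal4-UAS luciferase output in stably transfected Drosophila Schneider cells, with compound added 1 hr before 700 uM copper sulfate induction and a 20 hr ambient-temperature incubation.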
Starred values were filed as active, the others as inactive; ? = inconclusive; . = not tested or not shown; [ ] = dose if it differs, or a comment. Sampled rows, rich in hits. Any-hit rate of the full collection: about 18%. Unless noted, calls follow the shape of the dose curve; as a rule, active = well fitted curve in the direction sought with a large enough effect; inconclusive = small, poorly fitted or top-dose-only effect, or another doubt; inactive = no such curve, though single readings can be large; an effect the other way counts as inactive or inconclusive. Unless noted, % is scaled to controls: 0 for no effect and ±100 for the full control effect.

SMILES	LDHA inh	DT40 TDP1 no CPT	Gal4-VP16 FLuc	IL1B secr inh	TDP1 cell CPT	RORgamma inh
COC(=O)C(=Cc1ccncc1)c1cccc2ccccc12	1	13µM*	.	0	6.5µM*	.
CCc1ccc(NC(=O)Cn2cc(S(=O)(=O)c3ccc(OC)cc3)c(=O)c3ccccc32)cc1	2	.	.	.	.	.
CC(C)(C)CN1CCN(Cc2c[nH]c3ccccc23)CC1CCO (stereo not given)	0	8.2µM*	-5%	-23	8.2µM*	11%
CC/C=C(/C)C(=O)NCc1ccco1	1	.	.	.	.	.
CCOC(=O)C1CCCN(S(=O)(=O)c2cc3c4c(c2)CCN4C(=O)CC3)C1 (stereo not given)	-1	?	.	?	?	.
Cc1cc(C)c2cc(C(=O)N3CCC(C(=O)c4ccc(F)cc4)CC3)[nH]c2c1	3	21µM*	-13%	?	?	25%
Cc1nc2cc(-c3cccc(F)c3)nn2c(C)c1CCC(=O)NCCc1ccccc1	0	?	.	.	26µM*	.
CCN(Cc1ccccc1)S(=O)(=O)c1ccc(F)cc1	0	-12%	-2%	-3	-9%	2%
CC1CC(=O)NN=C1c1cccs1 (stereo not given)	-11	1%	-22%	-10	4%	?
CCc1ccccc1NS(=O)(=O)c1cc2c(cc1C)n(C)c(=O)c(=O)n2C	-4	-23%	-8%	22	-23%	43%
Cc1ccc(NC(=O)C2(C)CCN2C(=O)Cc2ccc(C(C)(C)C)cc2)cc1C (stereo not given)	6	10µM*	.	5	21µM*	.
O=C(COc1ccccc1Cl)NNC(=O)Cn1[nH]c(=O)c2ccccc2c1=O	-13	?	.	6	9.2µM*	.
CCCn1c(=O)[nH]c(=O)c2c3c(cnc21)C(=O)CC(c1ccc(OC)c(OC)c1)C3 (stereo not given)	-8	.	.	.	.	.
CCC(=O)NC(c1cc(Cl)c2cccnc2c1O)C(C)C (stereo not given)	13	.	.	.	.	.
COc1ccc2c(c1)CC/C(=C\c1ccc(OC)c(Cn3nc(C)cc3C)c1)C2=O	5	18µM*	-28%	13	16µM*	?
COc1ccc(C(N)CCc2ccc(C)o2)cc1 (stereo not given)	4	18µM*	-5%	?	?	10%
O=C1C(Cl)=C(NS(=O)(=O)c2ccc([N+](=O)[O-])cc2)C(=O)c2ccccc21	25	8.2µM*	-13%	-102*	10µM*	-29%
Cc1ccc(-c2nc3ccccc3[nH]2)cc1NC(=O)COc1ccc(Cl)cc1Cl	-3	5.2µM*	.	.	6.5µM*	.
Cc1cccc(Cc2c(C)nc3c(C(=O)NCc4ccco4)cnn3c2C)c1	8	11µM*	?	-78*	22µM*	30%
CCOc1ccc(NC(=S)N(CCc2c(C)[nH]c3ccccc23)Cc2ccco2)cc1	-1	?	?	?	13µM*	?
COc1ccccc1-c1cc(C(=O)N/N=C\c2cn(C)nc2C)c2ccccc2n1	-12	13µM*	-8%	1	?	?
Cc1ccc(CC(=O)Nc2ccc3c(c2)N(C)C(=O)c2ccccc2S3)cc1	2	?	.	.	?	.
Cc1ccccc1CNC(=O)c1ccc(CSCc2ccccc2)cc1	-1	21µM*	4%	-23	?	16%
CC(C)(C)OC(=O)n1cc(/C=N/NC(=O)c2ccco2)c2ccccc21	-5	-17%	?	-60*	-26%	?
O=C(NN1CCOCC1)c1cc(-c2cccc(Cl)c2)nc2ccccc12	-11	?	1%	-19	?	7%
SMILES	LDHA inh	DT40 TDP1 no CPT	Gal4-VP16 FLuc	IL1B secr inh	TDP1 cell CPT	RORgamma inh
CCCOc1ccc(CN2C(=O)C(=O)c3cccc(C)c32)cc1	11	1.8µM*	.	.	1.3µM*	.
COc1cccc(-c2nc(SCc3cc(=O)c4cc(C)c(C)cc4[nH]3)n[nH]2)c1	0	.	.	.	.	.
COc1ccc(CC(=O)NCc2n[nH]c(=S)n2-c2ccc(F)cc2)cc1	-2	3%	3%	-1	-5%	-14%
COc1ccc(C(=O)Cn2c(C(=O)/C=C/c3ccccc3)nc3ccccc32)cc1	-5	23µM*	?	-27	15µM*	4µM*
CCOC(=O)C1=C[C@@H](C2CCCC2)N(S(=O)(=O)c2ccc([N+](=O)[O-])cc2)[C@H]1c1ccccc1	-9	12µM*	.	24	21µM*	.
COc1ccc(F)c(CN2CCN(CCc3ccccc3)C(CCO)C2)c1 (stereo not given)	-1	-14%	2%	-2	-13%	22%[1.91 µM]
O=C(CCl)N1c2ccccc2Sc2c1ccc1ccccc21	9	5.8µM*	.	-102*	3.7µM*	.
O=C(Nc1ccccc1)C1=C(O)CC(c2ccoc2)CC1=Nc1ccccc1 (stereo not given)	4	?	.	6	?	19%[0.365 µM]
O=C(Nc1ccc(-c2noc(-c3cccs3)n2)cc1)c1cccnc1	-2	29µM*	-11%	?	?	?
O=S(=O)(c1ccccc1)N1CCC[C@@]2(CCN(c3cccc(-c4ccccc4)c3)C2)C1	.	?	-1%	.	?	6%
O=C(NCc1cccnc1)c1cc(S(=O)(=O)C2CCS(=O)(=O)C2)ccc1F (stereo not given)	-2	.	.	.	.	.
COc1ccccc1C(=O)C(=O)c1ccccc1OC	-6	?	.	8	-8%	.
CCOc1ccc(C(=O)C(C)OC(=O)c2ccc(OCC(N)=O)cc2)cc1 (stereo not given)	-3	.	.	.	.	.
CCN(CC)S(=O)(=O)c1ccc2cc(OC)ccc2c1	1	.	.	.	.	.
Cc1cc(C)c2nc(N3CCC(C(=O)N4CCN(C(=O)c5ccco5)CC4)CC3)sc2c1	-2	15µM*	2%	?	?	4%
Clc1ccc(-c2nc3ccccc3[nH]2)cn1	3	-20%	15%	20	1%	33%
COc1ccc(N2CCN(C(=O)C3CC(O)CN3S(=O)(=O)c3ccc([N+](=O)[O-])cc3)CC2)cc1 (stereo not given)	16	?	-7%	27	-9%	0%
Fc1cccc(NC(=S)N2CCn3cccc3C2c2cccnc2)c1 (stereo not given)	-3	13%	-1%	-7	4%	9%
Cc1cccc(Oc2nc(-c3ccncc3)nc3ccccc23)c1C	1	.	.	.	.	.
COCC(C)n1c(C)cc(C(=O)CSc2nnc(-c3ccncc3)n2-c2ccccc2)c1C (stereo not given)	3	.	.	.	.	.
CC(Sc1nc(Cl)nc2nc[nH]c12)C(=O)N1CCN(c2ccccc2F)CC1 (stereo not given)	-1	.	.	.	.	.
Cc1ccc(-c2nc(CS(=O)Cc3ccccc3)co2)cc1 (stereo not given)	1	.	.	.	.	.
